From PubChem BioAssay (EPA / NIEHS)
Results filed as inconclusive are left out. The source made the active and inactive calls. The calls were made as follows: active = hit-call score of the fitted dose curve at least 0.9, where 1 is the maximum; inconclusive = response in the unintended direction; inactive = score below 0.9.

Key:
[1] = TOX21_p53_BLA_p2_viability: Viability Assessment in the Tox21 HCT-116 p53 Agonism Beta-lactamase Assay, Phase 2 (AID 2283591);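 also: compound exposure lasted 16 h at 37 °C; actives lower the ATP signal meaning cytotoxicity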
Procedure, shortened: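 Cytotoxicity readout: CellTiter-Glo ATP luminescence, 30 min at room temperature, after the beta-lactamase read. Cells were HCT116 exposed 16 h at 37C to compounds pin-transferred at 217-fold dilution from DMSO stocks.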

[2] = biological target: Cellular tumor antigen p53 (Homo sapiens) (UniProt P04637); experiment: TOX21_p53_BLA_p2_ratio: Tox21 HCT-116 p53 Agonism Beta-lactamase Assay, Ratio, Phase 2 (AID 2283592)
Chain of Cellular tumor antigen p53 (Homo sapiens) (P04637 whole entry, looked up): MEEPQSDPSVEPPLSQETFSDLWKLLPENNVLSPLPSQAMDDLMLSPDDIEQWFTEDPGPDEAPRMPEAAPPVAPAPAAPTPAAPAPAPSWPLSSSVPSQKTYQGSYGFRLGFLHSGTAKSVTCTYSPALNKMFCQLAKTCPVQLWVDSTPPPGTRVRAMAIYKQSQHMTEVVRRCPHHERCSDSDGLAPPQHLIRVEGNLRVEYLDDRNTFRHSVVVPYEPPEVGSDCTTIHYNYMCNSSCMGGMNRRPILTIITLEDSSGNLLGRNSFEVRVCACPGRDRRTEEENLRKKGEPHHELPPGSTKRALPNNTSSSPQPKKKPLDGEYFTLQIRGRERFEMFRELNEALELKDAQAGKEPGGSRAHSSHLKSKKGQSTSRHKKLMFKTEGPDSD
Procedure, shortened: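 Ratio endpoint: beta-lactamase cleavage of CCF4-AM, blue (460 nm) over green (530 nm). HCT116 reporter line; 16 h treatment, 37C; substrate 2 h RT.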

[3] = TOX21_p53_BLA_p3_viability: Viability Assessment in the Tox21 HCT-116 p53 Agonism Beta-lactamase Assay, Phase 3 (AID 2283593);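 also: cells exposed to compound for 16 h before reading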
Procedure, shortened: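 Cellular ATP was quantified by CellTiter-Glo luminescence, read after 30 min at room temperature. Beforehand, HCT116 cells (4000/well) received compound 5 h post-seeding, 217-fold diluted from DMSO, then incubated 16 h at 37C.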

[4] = biological target: Cellular tumor antigen p53 (Homo sapiens) (UniProt P04637); experiment: TOX21_p53_BLA_p3_ratio: Tox21 HCT-116 p53 Agonism Beta-lactamase Assay, Ratio, Phase 3 (AID 2283596)
Procedure, shortened: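 Cells were seeded at 4000/well, rested 5 h at 37C, then dosed with DMSO compound solutions (217-fold dilution) for 16 h. CCF4-AM substrate was loaded for 2 h at room temperature, and the 460/530 nm emission ratio was fitted for gain of signal versus DMSO.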

[5] = biological target: Cellular tumor antigen p53 (Homo sapiens) (UniProt P04637); experiment: TOX21_p53_BLA_p5_ratio: Tox21 HCT-116 p53 Agonism Beta-lactamase Assay, Ratio, Phase 5 (AID 2283599)
Procedure, shortened: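 Beta-lactamase reporter ratio (blue 460 nm over green 530 nm, 405 nm excitation) after 2 h CCF4-AM loading, in HCT-116 cells exposed 16 h at 37 C to compounds pinned at 217-fold dilution. Increases relative to DMSO baseline scored.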

[6] = TOX21_p53_BLA_p5_viability: Viability Assessment in the Tox21 HCT-116 p53 Agonism Beta-lactamase Assay, Phase 5 (AID 2283600)
Procedure, shortened: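 Luciferase-coupled ATP quantitation of cells treated for 16 h (37C, 5% CO2) with test chemicals delivered in DMSO via a 217-fold dilution; 4000 cells/well; reagent incubated 30 min at room temperature before luminescence reading.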

[7] = biological target: Cellular tumor antigen p53 (Homo sapiens) (UniProt P04637); experiment: TOX21_p53_BLA_p4_ratio: Tox21 HCT-116 p53 Agonism Beta-lactamase Assay, Ratio, Phase 4 (AID 2283601)
Procedure, shortened: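 Signal is the blue/green (460nm/530nm) ratio of cleaved versus uncleaved CCF4-AM substrate, read after 2 h substrate loading. Cells were HCT116 carrying the p53-responsive beta-lactamase reporter, dosed 16 h at 37C, 5% CO2; CellTiter-Glo measured in parallel.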

[8] = TOX21_p53_BLA_p4_viability: Viability Assessment in the Tox21 HCT-116 p53 Agonism Beta-lactamase Assay, Phase 4 (AID 2283597);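 also: hits lower the luminescence signal meaning cytotoxicity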
Procedure, shortened: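 Cytotoxicity was inferred from loss of CellTiter-Glo luminescence. HCT116 cells had been dosed with compounds after 5 h plating, incubated 16 h at 37C and 5% CO2, and exposed to the CCF4-AM substrate for 2 h.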

Measured: AC50

CCCCCCCCCCCCCC[P+](CCCCCC)(CCCCCC)CCCCCC (tested in a mixture with another compound)
active: [1] 11.7 µM | [2] 21.4 µM | [3] 24.1 µM | [4] 33.5 µM | [5] 46.8 µM | [6] 15.2 µM
inactive: [7]

CC[N+](C)(CC)CCOC(=O)C(O)(c1ccccc1)c1ccccc1
not listed: [8]
inactive: all other assays above

C1CCC2CCCCC2C1 (centres undefined)
not listed: [6] | [8]
inactive: all other assays above

C[C@]12CC[C@@H]3c4ccc(OC(=O)N(CCCl)CCCl)cc4CC[C@H]3[C@@H]1CC[C@@H]2O
active: [2] 24.6 µM | [4] 29 µM | [5] 25.2 µM | [7] 31.9 µM
inactive: [1] | [3]

O=C(Cl)CCl
not listed: [8]
inactive: all other assays above

CCNc1nc(NC(C)C)nc(OC)n1
not listed: [4] | [7]
inactive: all other assays above
